1 sequence from publication PMC7862700, “An all-to-all approach to the identification of sequence-specific readers for epigenetic DNA modifications on cytosine” can be followed below.

Holding throughout (assay): DAPPL (digital affinity profiling via proximity ligation, sequencing); 10 mM Tris-HCl pH 7.5, 50 mM NaCl, 1 mM DTT, 4% glycerol, room temperature, 30 min; GST-TFs on glutathione beads, 16-mer random dsDNA library, 0.1% formaldehyde crosslink after washing; high values mean tight binding
The target in assay [1] is T1, FEV (Homo sapiens, UniProt Q99581 1-238).
T1 sequence: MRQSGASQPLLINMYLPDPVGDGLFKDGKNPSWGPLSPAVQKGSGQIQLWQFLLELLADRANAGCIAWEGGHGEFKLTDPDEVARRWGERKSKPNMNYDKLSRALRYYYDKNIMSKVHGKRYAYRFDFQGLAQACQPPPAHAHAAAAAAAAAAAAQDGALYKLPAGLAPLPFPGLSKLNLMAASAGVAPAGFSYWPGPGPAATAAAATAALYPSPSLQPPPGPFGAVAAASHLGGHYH
Conditions: protein: recombinant; tags: N-terminal GST; dsDNA, one strand shown. Put shortly:
(§1)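 Human transcription factors were made in yeast as GST fusions, captured on glutathione beads and barcoded with DNA. With a tag-only sample included, the pool was incubated with 200 nmole of a random double-stranded 16-mer DNA library in Tris/NaCl/DTT/glycerol buffer at room temperature for 30 min, then crosslinked with 0.1% formaldehyde after washing, ligated by proximity, amplified and sequenced. For binding signal, each hexamer's read frequency for a factor is divided by its frequency for the tag-only sample.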

In assay [2] the target is ETV5 (Homo sapiens, UniProt P41161 1-510). Conditions: protein: recombinant; tags: N-terminal GST; dsDNA, one strand shown. Put shortly:
as §1

Assay [3] concerns the target HSF1 (Homo sapiens, UniProt Q00613 1-529). The note with it: protein: recombinant; tags: N-terminal GST; chain copies: 3; dsDNA, one strand shown. Put shortly:
as §1

The target in assay [4] is T2, SPIC (Homo sapiens, UniProt Q8N5J4 1-248).
T2 sequence: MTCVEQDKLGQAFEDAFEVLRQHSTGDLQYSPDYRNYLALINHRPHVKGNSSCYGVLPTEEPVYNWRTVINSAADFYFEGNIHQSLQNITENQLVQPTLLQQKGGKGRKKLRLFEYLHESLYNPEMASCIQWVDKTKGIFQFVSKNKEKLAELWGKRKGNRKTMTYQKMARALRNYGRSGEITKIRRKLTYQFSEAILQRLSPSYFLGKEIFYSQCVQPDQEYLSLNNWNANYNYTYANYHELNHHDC
Conditions: protein: recombinant; tags: N-terminal GST; dsDNA, one strand shown. The method in brief: as §1

For assay [5], the target named is ELF4 (Homo sapiens, UniProt Q99607 1-663). Conditions: protein: recombinant; tags: N-terminal GST; dsDNA, one strand shown. The method in brief: as §1
Chain of ELF4 (Q99607 whole entry): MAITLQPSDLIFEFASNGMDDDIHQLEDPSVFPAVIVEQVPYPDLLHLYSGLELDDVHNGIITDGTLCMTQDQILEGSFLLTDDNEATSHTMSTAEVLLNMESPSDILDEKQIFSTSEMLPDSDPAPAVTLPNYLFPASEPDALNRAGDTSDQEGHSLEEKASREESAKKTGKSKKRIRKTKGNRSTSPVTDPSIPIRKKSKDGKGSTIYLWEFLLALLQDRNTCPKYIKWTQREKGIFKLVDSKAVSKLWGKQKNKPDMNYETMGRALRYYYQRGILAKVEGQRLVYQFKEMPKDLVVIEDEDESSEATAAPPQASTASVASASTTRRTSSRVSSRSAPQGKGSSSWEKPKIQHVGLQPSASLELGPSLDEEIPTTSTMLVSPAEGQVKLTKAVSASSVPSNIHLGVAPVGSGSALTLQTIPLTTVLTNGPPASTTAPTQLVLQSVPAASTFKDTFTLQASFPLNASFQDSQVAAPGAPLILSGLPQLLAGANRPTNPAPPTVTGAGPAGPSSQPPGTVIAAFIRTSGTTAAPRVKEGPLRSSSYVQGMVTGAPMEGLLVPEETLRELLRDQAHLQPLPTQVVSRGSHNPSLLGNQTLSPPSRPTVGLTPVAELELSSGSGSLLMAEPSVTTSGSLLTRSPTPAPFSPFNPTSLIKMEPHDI
Assay [6] deals with T3, ELK4 (Homo sapiens, UniProt P28324-2 1-405).
T3 sequence: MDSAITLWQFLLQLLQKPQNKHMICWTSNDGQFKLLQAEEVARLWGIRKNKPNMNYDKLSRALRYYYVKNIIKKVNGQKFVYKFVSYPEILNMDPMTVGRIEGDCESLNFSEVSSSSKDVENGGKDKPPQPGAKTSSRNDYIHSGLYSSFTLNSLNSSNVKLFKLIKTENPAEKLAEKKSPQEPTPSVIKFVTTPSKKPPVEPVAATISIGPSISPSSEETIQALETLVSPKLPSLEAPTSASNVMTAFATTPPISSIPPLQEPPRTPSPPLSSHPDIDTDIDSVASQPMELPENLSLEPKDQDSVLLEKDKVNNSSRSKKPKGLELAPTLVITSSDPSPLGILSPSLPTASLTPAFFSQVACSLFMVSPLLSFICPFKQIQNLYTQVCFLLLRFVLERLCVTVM
The note with it: protein: recombinant; tags: N-terminal GST; dsDNA, one strand shown. The method in brief: as §1

Assay [7] addresses T4, ETV2 (Homo sapiens, UniProt O00321 1-342).
T4 sequence: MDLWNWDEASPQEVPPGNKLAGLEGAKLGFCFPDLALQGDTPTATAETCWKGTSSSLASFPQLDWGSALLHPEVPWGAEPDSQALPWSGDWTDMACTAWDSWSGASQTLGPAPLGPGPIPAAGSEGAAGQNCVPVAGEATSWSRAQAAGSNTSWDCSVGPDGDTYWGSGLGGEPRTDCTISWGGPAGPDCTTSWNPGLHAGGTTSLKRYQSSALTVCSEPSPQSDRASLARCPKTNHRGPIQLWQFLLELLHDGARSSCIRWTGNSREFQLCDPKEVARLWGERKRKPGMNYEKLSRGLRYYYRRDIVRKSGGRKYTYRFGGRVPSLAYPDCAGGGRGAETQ
Conditions: protein: recombinant; tags: N-terminal GST; dsDNA, one strand shown. Put shortly:
as §1

The target in assay [8] is T5, ELF3 (Homo sapiens, UniProt P78545 1-371).
T5 sequence: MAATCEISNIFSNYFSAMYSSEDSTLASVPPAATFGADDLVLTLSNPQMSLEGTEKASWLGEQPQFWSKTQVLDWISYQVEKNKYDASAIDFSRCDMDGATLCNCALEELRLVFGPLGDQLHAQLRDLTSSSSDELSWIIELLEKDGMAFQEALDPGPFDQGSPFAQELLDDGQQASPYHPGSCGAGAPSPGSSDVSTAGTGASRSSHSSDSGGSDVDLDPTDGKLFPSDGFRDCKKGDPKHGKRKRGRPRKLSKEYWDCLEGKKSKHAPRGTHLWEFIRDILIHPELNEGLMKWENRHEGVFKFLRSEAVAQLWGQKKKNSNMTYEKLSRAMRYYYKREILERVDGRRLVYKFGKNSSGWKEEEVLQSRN
The note with it: protein: recombinant; tags: N-terminal GST; dsDNA, one strand shown. The method in brief:
as §1

The target in assay [9] is CRX (Homo sapiens, UniProt O43186 1-299). Conditions: protein: recombinant; tags: N-terminal GST; dsDNA, one strand shown. The method in brief:
as §1

Assay [10] addresses ETV1 (Homo sapiens, UniProt P50549 1-477). The note with it: protein: recombinant; tags: N-terminal GST; dsDNA, one strand shown. Put shortly:
as §1

The target of assay [11] is T6, ERF (Homo sapiens, UniProt P50548 1-548).
T6 sequence: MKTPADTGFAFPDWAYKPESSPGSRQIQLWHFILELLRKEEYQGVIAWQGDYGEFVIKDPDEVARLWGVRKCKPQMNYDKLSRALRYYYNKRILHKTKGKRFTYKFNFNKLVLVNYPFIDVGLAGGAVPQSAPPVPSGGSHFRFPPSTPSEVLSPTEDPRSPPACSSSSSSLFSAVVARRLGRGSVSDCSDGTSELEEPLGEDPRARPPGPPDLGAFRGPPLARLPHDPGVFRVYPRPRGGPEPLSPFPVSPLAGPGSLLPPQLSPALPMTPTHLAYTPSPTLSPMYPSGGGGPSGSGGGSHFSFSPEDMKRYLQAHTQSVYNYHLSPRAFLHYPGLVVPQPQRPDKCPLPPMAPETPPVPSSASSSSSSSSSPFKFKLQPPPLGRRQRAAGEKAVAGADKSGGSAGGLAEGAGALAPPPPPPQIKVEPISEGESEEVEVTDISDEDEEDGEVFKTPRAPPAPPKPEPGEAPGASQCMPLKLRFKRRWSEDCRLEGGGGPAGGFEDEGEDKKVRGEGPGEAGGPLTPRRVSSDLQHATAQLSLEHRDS
The note with it: protein: recombinant; tags: N-terminal GST; dsDNA, one strand shown. The method in brief: as §1

Assay [12] has as its target T7, ETV3L (Homo sapiens, UniProt Q6ZN32 1-361).
T7 sequence: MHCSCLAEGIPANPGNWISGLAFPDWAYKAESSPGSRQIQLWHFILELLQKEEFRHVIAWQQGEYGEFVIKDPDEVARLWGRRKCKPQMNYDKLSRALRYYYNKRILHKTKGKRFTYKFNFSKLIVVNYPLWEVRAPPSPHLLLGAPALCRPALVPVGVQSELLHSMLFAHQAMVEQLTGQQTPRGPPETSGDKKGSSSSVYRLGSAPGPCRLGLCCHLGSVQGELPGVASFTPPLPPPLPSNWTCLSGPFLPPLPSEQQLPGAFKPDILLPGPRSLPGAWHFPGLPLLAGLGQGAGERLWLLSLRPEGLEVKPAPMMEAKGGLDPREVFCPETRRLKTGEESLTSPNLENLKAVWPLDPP
The note with it: protein: recombinant; tags: N-terminal GST; dsDNA, one strand shown. The method in brief: as §1

Assay [13] concerns the target T8, ETS2 (Homo sapiens, UniProt P15036 1-469).
T8 sequence: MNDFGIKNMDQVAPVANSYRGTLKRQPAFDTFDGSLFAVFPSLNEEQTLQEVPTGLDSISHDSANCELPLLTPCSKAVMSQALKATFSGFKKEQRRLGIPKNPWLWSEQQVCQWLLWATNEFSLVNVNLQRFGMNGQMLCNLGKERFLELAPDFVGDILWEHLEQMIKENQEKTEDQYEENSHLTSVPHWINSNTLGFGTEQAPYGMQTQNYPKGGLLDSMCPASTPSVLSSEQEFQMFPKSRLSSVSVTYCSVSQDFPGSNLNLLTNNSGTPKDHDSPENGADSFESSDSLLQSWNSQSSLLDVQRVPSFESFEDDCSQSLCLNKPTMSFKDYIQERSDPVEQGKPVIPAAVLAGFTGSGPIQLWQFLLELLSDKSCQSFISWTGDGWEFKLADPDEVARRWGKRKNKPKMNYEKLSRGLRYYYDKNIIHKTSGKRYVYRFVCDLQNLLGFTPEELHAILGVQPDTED
The note with it: protein: recombinant; tags: N-terminal GST; dsDNA, one strand shown. The method in brief: as §1

In assay [14] the target is T9, SPDEF (Homo sapiens, UniProt O95238 1-335).
T9 sequence: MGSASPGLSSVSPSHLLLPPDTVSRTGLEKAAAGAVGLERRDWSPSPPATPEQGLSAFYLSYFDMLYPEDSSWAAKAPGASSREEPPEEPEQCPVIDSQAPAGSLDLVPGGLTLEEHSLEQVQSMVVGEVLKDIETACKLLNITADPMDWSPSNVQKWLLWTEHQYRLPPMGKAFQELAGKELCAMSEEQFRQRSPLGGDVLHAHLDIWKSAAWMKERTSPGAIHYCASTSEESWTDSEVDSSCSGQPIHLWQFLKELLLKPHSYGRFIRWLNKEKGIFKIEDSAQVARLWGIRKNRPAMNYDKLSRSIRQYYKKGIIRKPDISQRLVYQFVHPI
Conditions: protein: recombinant; tags: N-terminal GST; dsDNA, one strand shown. Put shortly: as §1

Assay [15] addresses T10, ETV7 (Homo sapiens, UniProt Q9Y603 1-341).
T10 sequence: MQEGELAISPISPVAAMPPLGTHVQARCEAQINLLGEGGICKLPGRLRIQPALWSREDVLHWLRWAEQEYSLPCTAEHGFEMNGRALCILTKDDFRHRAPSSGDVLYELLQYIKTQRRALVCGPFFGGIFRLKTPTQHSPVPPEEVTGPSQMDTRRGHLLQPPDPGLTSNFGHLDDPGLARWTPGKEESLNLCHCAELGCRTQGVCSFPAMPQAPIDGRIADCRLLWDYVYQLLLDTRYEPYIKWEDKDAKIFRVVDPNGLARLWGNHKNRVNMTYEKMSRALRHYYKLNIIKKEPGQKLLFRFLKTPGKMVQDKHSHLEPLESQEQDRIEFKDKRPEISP
Conditions: protein: recombinant; tags: N-terminal GST; dsDNA, one strand shown. The method in brief: as §1

Assay [16] has as its target T11, ELF5 (Homo sapiens, UniProt Q9UKW6-2 1-255).
T11 sequence: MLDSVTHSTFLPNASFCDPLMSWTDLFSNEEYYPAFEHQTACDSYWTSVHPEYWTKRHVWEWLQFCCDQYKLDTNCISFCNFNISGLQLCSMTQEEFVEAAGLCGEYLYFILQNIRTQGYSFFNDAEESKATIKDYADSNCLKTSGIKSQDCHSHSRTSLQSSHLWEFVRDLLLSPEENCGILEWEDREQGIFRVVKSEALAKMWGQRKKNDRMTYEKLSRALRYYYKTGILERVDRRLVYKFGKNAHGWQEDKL
Conditions: protein: recombinant; tags: N-terminal GST; dsDNA, one strand shown. The method in brief: as §1

For assay [17], the target named is T12, ETV3 (Homo sapiens, UniProt P41162-2 1-143).
T12 sequence: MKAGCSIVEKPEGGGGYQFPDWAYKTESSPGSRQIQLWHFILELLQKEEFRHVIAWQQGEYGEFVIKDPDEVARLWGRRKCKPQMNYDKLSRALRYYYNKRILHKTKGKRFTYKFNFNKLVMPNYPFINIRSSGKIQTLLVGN
The note with it: protein: recombinant; tags: N-terminal GST; dsDNA, one strand shown. The method in brief: as §1

For assay [18], the target named is ETV6 (Homo sapiens, UniProt P41212 1-452). The note with it: protein: recombinant; tags: N-terminal GST; dsDNA, one strand shown. The method in brief:
as §1

Chain of ETV1 (P50549 whole entry): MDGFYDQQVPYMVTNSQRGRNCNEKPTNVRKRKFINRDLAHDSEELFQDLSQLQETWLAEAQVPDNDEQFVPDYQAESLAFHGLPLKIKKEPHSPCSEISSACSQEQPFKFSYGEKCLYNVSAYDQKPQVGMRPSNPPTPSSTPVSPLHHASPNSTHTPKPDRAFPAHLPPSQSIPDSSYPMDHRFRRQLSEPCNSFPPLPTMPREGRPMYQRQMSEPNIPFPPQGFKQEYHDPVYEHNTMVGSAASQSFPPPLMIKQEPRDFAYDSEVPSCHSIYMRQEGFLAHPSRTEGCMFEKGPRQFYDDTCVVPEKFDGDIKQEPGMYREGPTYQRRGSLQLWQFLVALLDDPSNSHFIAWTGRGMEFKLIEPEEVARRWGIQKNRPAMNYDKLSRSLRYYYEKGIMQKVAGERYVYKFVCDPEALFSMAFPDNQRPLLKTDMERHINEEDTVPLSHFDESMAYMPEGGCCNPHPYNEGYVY
Chain of ETV6 (P41212 whole entry): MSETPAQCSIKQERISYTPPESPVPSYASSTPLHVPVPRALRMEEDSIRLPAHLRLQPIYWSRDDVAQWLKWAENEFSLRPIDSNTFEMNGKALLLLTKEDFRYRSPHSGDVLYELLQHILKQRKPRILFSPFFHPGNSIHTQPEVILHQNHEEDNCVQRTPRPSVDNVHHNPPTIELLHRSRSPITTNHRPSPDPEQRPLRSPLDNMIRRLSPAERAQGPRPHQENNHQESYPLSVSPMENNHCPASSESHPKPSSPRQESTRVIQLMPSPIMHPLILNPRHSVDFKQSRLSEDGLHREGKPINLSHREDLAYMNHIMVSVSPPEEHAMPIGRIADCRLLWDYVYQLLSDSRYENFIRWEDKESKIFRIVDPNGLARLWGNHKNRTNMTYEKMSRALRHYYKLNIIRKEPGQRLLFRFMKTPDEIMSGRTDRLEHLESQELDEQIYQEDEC
Chain of CRX (O43186 whole entry): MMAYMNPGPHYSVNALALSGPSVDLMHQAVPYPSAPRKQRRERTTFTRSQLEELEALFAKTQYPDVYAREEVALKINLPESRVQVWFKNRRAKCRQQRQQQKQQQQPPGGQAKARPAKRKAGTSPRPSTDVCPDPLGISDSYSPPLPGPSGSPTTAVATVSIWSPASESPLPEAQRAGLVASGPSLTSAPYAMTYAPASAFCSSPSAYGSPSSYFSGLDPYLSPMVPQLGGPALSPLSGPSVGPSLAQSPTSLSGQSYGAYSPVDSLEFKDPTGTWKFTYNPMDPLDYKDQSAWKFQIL
Chain of ETV5 (P41161 whole entry): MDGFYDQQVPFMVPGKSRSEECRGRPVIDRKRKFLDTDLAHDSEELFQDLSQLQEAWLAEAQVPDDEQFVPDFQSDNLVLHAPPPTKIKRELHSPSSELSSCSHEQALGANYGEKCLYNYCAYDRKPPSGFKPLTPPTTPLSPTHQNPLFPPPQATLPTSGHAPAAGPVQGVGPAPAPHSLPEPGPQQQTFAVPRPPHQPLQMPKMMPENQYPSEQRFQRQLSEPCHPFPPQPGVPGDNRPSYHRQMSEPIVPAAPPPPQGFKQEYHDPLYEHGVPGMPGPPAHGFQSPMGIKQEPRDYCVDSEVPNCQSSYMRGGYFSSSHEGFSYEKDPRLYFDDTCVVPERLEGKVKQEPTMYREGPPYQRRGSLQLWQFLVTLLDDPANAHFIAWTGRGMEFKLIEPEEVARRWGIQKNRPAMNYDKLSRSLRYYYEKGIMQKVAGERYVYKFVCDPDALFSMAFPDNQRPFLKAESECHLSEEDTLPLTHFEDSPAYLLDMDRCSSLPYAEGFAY
Chain of HSF1 (Q00613 whole entry): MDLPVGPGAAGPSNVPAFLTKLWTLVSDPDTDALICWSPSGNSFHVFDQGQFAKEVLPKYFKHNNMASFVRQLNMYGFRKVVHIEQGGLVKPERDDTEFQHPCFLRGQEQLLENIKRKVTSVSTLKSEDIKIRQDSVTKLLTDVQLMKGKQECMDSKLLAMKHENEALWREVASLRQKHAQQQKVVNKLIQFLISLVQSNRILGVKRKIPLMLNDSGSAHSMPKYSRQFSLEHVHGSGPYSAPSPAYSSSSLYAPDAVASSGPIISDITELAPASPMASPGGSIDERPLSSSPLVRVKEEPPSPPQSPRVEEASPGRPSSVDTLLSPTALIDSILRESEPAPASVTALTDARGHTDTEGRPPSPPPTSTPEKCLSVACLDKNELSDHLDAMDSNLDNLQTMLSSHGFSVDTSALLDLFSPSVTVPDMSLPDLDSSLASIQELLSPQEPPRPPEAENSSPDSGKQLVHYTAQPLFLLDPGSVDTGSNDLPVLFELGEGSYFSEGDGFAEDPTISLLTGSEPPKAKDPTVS

For AAAAGC, the binding signal in [1] was 1.21 fold enrichment (6-mer frequency, TF over GST control); in assay [2], 1.29 fold enrichment (6-mer frequency, TF over GST control); in [3] it was 1.3 fold enrichment (6-mer frequency, TF over GST control); in [4], 1.2 fold enrichment (6-mer frequency, TF over GST control); in [5], 1.17 fold enrichment (6-mer frequency, TF over GST control); in assay [6] it was 1.3 fold enrichment (6-mer frequency, TF over GST control). Further, the binding signal was 1.28 fold enrichment (6-mer frequency, TF over GST control) in assay [7]; 1.22 fold enrichment (6-mer frequency, TF over GST control) in assay [8]; 1.43 fold enrichment (6-mer frequency, TF over GST control) in [9]; 1.19 fold enrichment (6-mer frequency, TF over GST control) in [10]; 1.15 fold enrichment (6-mer frequency, TF over GST control) in assay [11]; 1.23 fold enrichment (6-mer frequency, TF over GST control) in assay [12]. Also, the binding signal in assay [13] was 1.15 fold enrichment (6-mer frequency, TF over GST control); in assay [14] it was 1.07 fold enrichment (6-mer frequency, TF over GST control); in assay [15], 1.35 fold enrichment (6-mer frequency, TF over GST control); in assay [16], 1.26 fold enrichment (6-mer frequency, TF over GST control); in [17], 1.22 fold enrichment (6-mer frequency, TF over GST control); in assay [18], 1.26 fold enrichment (6-mer frequency, TF over GST control).
